Data on 38 molecules can be found in PubChem BioAssay (NCATS).

The structures appear in SMILES notation. Records with an inconclusive call do not appear. Active and inactive are the calls of the source. Calls come from the whole dose curve; as a rule, active = well fitted inhibition curve with a large enough effect; inconclusive = small, poorly fitted or top-dose-only effect; inactive = flat fitted curve, though single readings scatter.
% is set by controls: 0 for no effect and ±100 for the full control effect.

The test system of this test is CRL-7250. Briefly: Cytotoxic Profiling of Annotated Libraries Using Quantitative High-Throughput Screening (AID 1296008). Note: nearly all actives have a fitted effect of over 60% in size. The conditions noted are these: Five cell lines viability, CellTiter-Glo ATP luminescence, 48-72 h; max response: hits give low values. The method in brief:
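Compounds were pin-transferred onto cells and incubated 48 or 72 hr at 37 degree Celsius, 95% humidity. CellTiter-Glo was added, plates sat 10 min at room temperature, then ATP-coupled luminescence was imaged as the viability read-out.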
As to `COc1cccc(OC)c1-c1ccc(C[C@H](NC(=O)c2c(Cl)cccc2Cl)C(=O)O)cc1`, the max response is 1.89% (inactive).

Consider `Nc1ncnc2c1c(COc1cccc(Cl)c1)nn2C1CCOCC1`, for which the max response is -3.67% (inactive).

With `C=C1CC/C=C(/C(=O)O)CCC2C1CC2(C)C` (stereo not drawn), the max response is -2.67% (inactive).

In the case of `COC(=O)C1=CO[C@@H](O[C@@H]2O[C@H](CO)[C@@H](O)[C@H](O)[C@H]2O)[C@@H]2[C@@H](C)[C@@H](O)C(O)[C@H]12` (stereo partly drawn), the max response was -0.07% (inactive).

As for `C=C1C(=O)O[C@@H]2CC(C)=C([C@@H](C)CCCOC(C)=O)[C@@H](O)[C@H]12`, the max response is 0.455% (inactive).

Regarding `O=C(C[C@@H]1C(C(=O)O)=CO[C@@H](O[C@@H]2O[C@H](CO)[C@@H](O)[C@H](O)[C@H]2O)/C1=C\CO)OCCc1ccc(O)c(O)c1`, the max response was -2.34% (inactive).

With `C/C1=C\CC(C)(C)/C=C/C/C(C(=O)O)=C/CC1`, the max response was -3% (inactive).

In the case of `OC[C@H]1O[C@@H](OCc2ccccc2)[C@H](O[C@@H]2OC[C@@H](O)[C@H](O)[C@H]2O)[C@@H](O)[C@@H]1O`, the result was inactive.

`COc1cc(/C=C/C(=O)O)ccc1O[C@@H]1O[C@H](CO)[C@@H](O)[C@H](O)[C@H]1O[C@@H]1OC[C@](O)(CO)[C@H]1O`: the call was inactive.

Regarding `COC(=O)C1(C)CCCC2(C)c3ccc(C(C)C)cc3C(O)C(O)C12` (stereo not drawn), the max response is -3.44% (inactive).

Take `O=C(O)CC(CCc1ccccc1)OC1OC(CO)C(O)C(O)C1O` (stereo not drawn): the max response is -6.12% (inactive).

Consider `CC1=C[C@@H]2[C@H]3[C@@H]4O[C@@](C)(CC[C@H]4O)[C@H]3CC(=O)[C@]23C(=O)N[C@@H](CC(C)C)[C@@H]3[C@@H]1C`, for which the molecule was called inactive.

For the molecule `COc1ccc(/C=C/C(=O)O[C@@H]2[C@@H](O[C@@H]3O[C@H](CO)[C@@H](O)[C@H](O)[C@H]3O)[C@@H](O)[C@H](O[C@H]3C4C=CO[C@@H](O[C@@H]5O[C@H](CO)[C@@H](O)[C@H](O)[C@H]5O)C4[C@@]4(CO)O[C@@H]34)O[C@H]2C)cc1` (stereo partly drawn), the max response was -8.31% (inactive).

Consider `NCCCCN(Cc1nc2ccccc2[nH]1)[C@H]1CCCc2cccnc21`, for which the max response is -5.02% (inactive).

Turning to `COc1cc(/C=C/C(=O)OC[C@H]2O[C@@H](OC3CC(C)=C(C(=O)O)C(C)(C)C3)[C@H](O)[C@@H](O)[C@@H]2O)cc(OC)c1O` (stereo partly drawn), the max response was -3.13% (inactive).

With `CC1CCC2(NC1)OC1C(O)C3C4CCC5CC(O[C@@H]6O[C@H](CO)[C@@H](O)[C@H](O)[C@H]6O[C@@H]6O[C@@H](C)[C@H](O)[C@@H](O)[C@H]6O)CCC5(C)C4CCC3(C)C1C2C` (stereo partly drawn), the max response was -4.87% (inactive).

As for `O=C(O)CCc1c(C(=O)O)[nH]c2cc(Cl)cc(Cl)c12`, the max response was -1.79% (inactive).

For `C=C(C(=O)OC)[C@]12O[C@@](C)(CC[C@@]3(O)/C(=C\C)C(=O)O[C@]3(C)C[C@@H]1OC(=O)C(CO)CN1CCCC1C(=O)O)CC2=O` (stereo partly drawn), the molecule was called inactive.

Regarding `CC(C)c1cc2c(c(O)c1O)[C@@]13CCCC(C)(C)C1[C@@H](O)[C@@H]2OC3=O` (stereo partly drawn), the max response is 4.77% (inactive).

In the case of `CC1CC(O)/C=C/C(O)/C=C\C(=O)O1` (stereo not drawn), the max response was 0.731% (inactive).

As for `C=C1C(=O)O[C@@H]2C[C@]3(C)[C@@H](CCC(C)=O)[C@@H]3C[C@H]12`, the max response is 4.44% (inactive).

In the case of `C/C(=C\C(=O)C[C@@]12C(=O)O[C@]3(C)CC[C@H]1C[C@H]23)C(N)=O`, the max response is -61.5% (inactive).

As for `C=C(COC(=O)CC(C)C)C1Cc2cc(C(C)=O)ccc2O1` (stereo not drawn), the call was inactive.

Turning to `CN(C)CCC[C@]1(c2ccc(F)cc2)OCc2cc(C#N)ccc21`, the max response was 1.86% (inactive).

Regarding `C=C1C(OC(C)=O)[C@@]23CCC4[C@](C)(C(=O)O)CCC[C@@]4(C)[C@]2(O)CC[C@H]1C3` (stereo partly drawn), the max response was 1.93% (inactive).

On to `CC(=O)OC1C(CO)OC(O[C@H]2[C@H](OC(=O)[C@]34CCC(C)(C)C[C@H]3C3=CCC5[C@@]6(C)CC[C@H](O[C@@H]7O[C@H](C(=O)O)[C@@H](O)[C@H](O[C@@H]8OC[C@@H](O)[C@H](O)[C@H]8O)[C@H]7O[C@@H]7O[C@H](CO)[C@H](O)[C@H](O)[C@H]7O)[C@@](C)(C=O)C6CC[C@@]5(C)[C@]3(C)C[C@H]4O)O[C@H](C)[C@H](OC3OC(C)C(OC4OCC(O)C(O)C4O)C(O)C3O)[C@@H]2O)C(O)C1O` (stereo partly drawn), for which the max response was -0.582% (inactive).

Take `O=C(O)c1cc(C(F)(F)F)ccc1N1CC[C@H](OCc2ccccn2)C1`: the call was inactive.

With `C/C(=C\CCC(C)(C)O)CCO[C@@H]1O[C@H](CO[C@@H]2O[C@@H](C)[C@H](O)[C@@H](O)[C@H]2O)[C@@H](O)[C@H](O)[C@H]1O`, the result was inactive.

Regarding `O=[N+]([O-])c1cc(Cl)ccc1S(=O)(=O)N1CCN(Cc2ccccc2)CC1`, the max response was -3.5% (inactive).

In the case of `CC1(C)C[C@H](O)C[C@@]2(C)[C@H]1[C@H](O)C=C1COC(=O)[C@@]12O`, the molecule was called inactive.

On to `CC(=O)N[C@H]1[C@H](O[C@H]2CC[C@]3(C)C4CC=C5[C@@H]6CC(C)(C)CC[C@]6(C(=O)O)[C@H](O)C[C@@]5(C)[C@]4(C)CC[C@H]3C2(C)C)O[C@H](CO)[C@@H](O)[C@@H]1O` (stereo partly drawn), for which the max response was -7.8% (inactive).

As for `CN[C@H](CNC(=O)N1CCC[C@@H]([C@@H](OCCNC(=O)OC)c2cccc(Cl)c2)C1)C[C@H]1CCCOC1`, the max response is -5.16% (inactive).

For the molecule `COc1ccc(CC(=O)NCc2ccccc2-c2ccccc2C(=O)NCCc2cccnc2)cc1`, the max response is -3.16% (inactive).

In the case of `COc1ccc(Oc2c(Cl)cnn(C3c4ccccc4-c4ccccc43)c2=O)cc1`, the max response is -3.95% (inactive).

On to `COCCN1CCC(C(=O)NO)(S(=O)(=O)c2ccc(Oc3ccc(OC(F)(F)F)cc3)cc2)CC1`, for which the max response was -0.582% (inactive).

In the case of `CC(=O)O[C@@H]1[C@H](O[C@@H]2OC[C@](O)(CO)[C@H]2O)[C@@H](O[C@@H]2O[C@@H](C)[C@H](O)[C@@H](O[C@@H]3O[C@H](CO)[C@@H](O)[C@H](O)[C@H]3O)[C@H]2O)[C@H](OC(=O)[C@]23CCC(C)(C)C[C@H]2C2=CCC4[C@@]5(C)C[C@H](O)[C@H](O[C@@H]6O[C@H](C(=O)O)[C@@H](O)[C@H](O)[C@H]6O)[C@@](C)(C(=O)O)C5CC[C@@]4(C)[C@]2(C)CC3)O[C@@H]1C` (stereo partly drawn), the max response was -6.6% (inactive).

In the case of `COC(=O)c1ccccc1O[C@@H]1O[C@H](CO[C@@H]2OC[C@@H](O)[C@H](O)[C@H]2O)[C@@H](O)[C@H](O)[C@H]1O`, the max response was 0.973% (inactive).

In the case of `C[C@H](O)C(O)(C(=O)OCc1ccccc1NC(=O)CCC(N)C(=O)O)[C@H](C)O` (stereo partly drawn), the max response is -7.85% (inactive).
